The full data set covers some 8,800 targets. This sample favours those with a hit. About 0.5% of all pairs of compound and target were hits. Unmarked numbers belong to inactive results.
What was measured:
Assay in all cases: log2 fold change, soluble protein after heating vs DMSO (PISA); higher = thermal stabilisation; K562 lysate, 10 uM; active = over 0.2 and 3.5 SD of the protein, either way, in both replicates (recomputed)
[1] = compound: CN1CC[C@H](c2c(O)cc(O)c3c(=O)cc(-c4ccccc4Cl)oc23)[C@H](O)C1 [alvocidib]
In short: (§1)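 Soluble protein was defined as the supernatant remaining after 21,000xg for 90 min, following pooling of heated aliquots and adjustment to 0.5% NP-40 at 4°C. Before that, crude K562 extract at 1 mg/mL protein in PBS pH 7.4 with 1 mM MgCl2 was treated with 10 μM compound for 30 min and heated for 3 min across 48°C-58°C. Quantification used TMTpro 16plex LC-MS/MS with channel sums equalised, and values are log-two fold changes in thermal stability relative to solvent controls from duplicates.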

[2] = compound: CN1CCc2c(c3ccccc3n2Cc2ccc(C(=O)NO)cc2)C1 [Tubastatin A]
In short: as §1

[3] = compound: CNC(=O)C1=CC=CC=C1NC2=NC(=NC=C2Cl)NC3=C(C=C(C=C3)N4CCOCC4)OC
In short: as §1

[4] = compound: CNC(=O)c1ccc(Nc2ncc(C(F)(F)F)c(NCc3nccnc3N(C)S(C)(=O)=O)n2)cc1 [defactinib]
In short: as §1

[5] = compound: CNc1nc(-c2ccc3c(N)n[nH]c3c2)cc(N2C[C@@H](C(=O)NC3CCCCC3)CC[C@H]2C)n1
In short: as §1

[6] = compound: COC(=O)N[C@@H](C)CNc1nccc(-c2cn(C(C)C)nc2-c2cc(Cl)cc(NS(C)(=O)=O)c2F)n1 [encorafenib]
In short: as §1

[7] = compound: COC(=O)[C@H](CCSC)NC(=O)C1=C(C=C(C=C1)NC[C@H](CS)N)C2=CC=CC=C2
In short: as §1

[8] = compound: COc1cc(Nc2ncc3c(n2)-c2ccc(Cl)cc2C(c2c(F)cccc2OC)=NC3)ccc1C(=O)O [alisertib]
In short: as §1

[9] = compound: COc1cc2nc(-c3cc(F)ccc3O)nc(N[C@@H]3CNC[C@H]3C(C)(C)O)c2cc1OC
In short: as §1

[10] = compound: COc1cc2ncnc(Nc3ccc(F)c(Cl)c3)c2cc1OCCCN1CCOCC1 [gefitinib]
In short: as §1

[11] = compound: CS(=O)(=O)CCNCc1ccc(-c2ccc3ncnc(Nc4ccc(OCc5cccc(F)c5)c(Cl)c4)c3c2)o1 [lapatinib]
In short: as §1

[12] = compound: CS(=O)(=O)N1CCN(Cc2cc3nc(-c4cccc5[nH]ncc45)nc(N4CCOCC4)c3s2)CC1 [pictilisib]
In short: as §1

[13] = compound: C[C@@H](Oc1cc(-c2cnn(C3CCNCC3)c2)cnc1N)c1c(Cl)ccc(F)c1Cl [crizotinib]
In short: as §1

[14] = compound: C[C@H](C1=CC=C(C=C1)C(=O)NC2=C3C=CNC3=NC=C2)N
In short: as §1

[15] = compound: C[C@H](Nc1ncnc2nc[nH]c12)c1cc2cccc(Cl)c2c(=O)n1-c1ccccc1 [duvelisib]
In short: as §1

[16] = compound: Cc1cc(Nc2cc(CN3CCOCC3)c3nc(C)c(Cc4ccc(Cl)cc4F)n3n2)n[nH]1 [gandotinib]
In short: as §1

[17] = compound: Cc1cc(Nc2cc(N3CCN(C)CC3)nc(Sc3ccc(NC(=O)C4CC4)cc3)n2)n[nH]1 [tozasertib]
In short: as §1

[18] = compound: Cc1ccc(-n2nc(C(C)(C)C)cc2NC(=O)Nc2ccc(OCCN3CCOCC3)c3ccccc23)cc1 [doramapimod]
In short: as §1

[19] = compound: Cc1ccc(NC(=O)c2ccc(CN3CC[C@H](N(C)C)C3)c(C(F)(F)F)c2)cc1Nc1nccc(-c2cncnc2)n1 [bafetinib]
In short: as §1

[20] = compound: Cc1cccc(CC(=O)N2CCc3c2ccc(-c2cn(C)c4ncnc(N)c24)c3F)n1
In short: as §1

Sequence of UniProt O14641 (O14641 whole entry, looked up): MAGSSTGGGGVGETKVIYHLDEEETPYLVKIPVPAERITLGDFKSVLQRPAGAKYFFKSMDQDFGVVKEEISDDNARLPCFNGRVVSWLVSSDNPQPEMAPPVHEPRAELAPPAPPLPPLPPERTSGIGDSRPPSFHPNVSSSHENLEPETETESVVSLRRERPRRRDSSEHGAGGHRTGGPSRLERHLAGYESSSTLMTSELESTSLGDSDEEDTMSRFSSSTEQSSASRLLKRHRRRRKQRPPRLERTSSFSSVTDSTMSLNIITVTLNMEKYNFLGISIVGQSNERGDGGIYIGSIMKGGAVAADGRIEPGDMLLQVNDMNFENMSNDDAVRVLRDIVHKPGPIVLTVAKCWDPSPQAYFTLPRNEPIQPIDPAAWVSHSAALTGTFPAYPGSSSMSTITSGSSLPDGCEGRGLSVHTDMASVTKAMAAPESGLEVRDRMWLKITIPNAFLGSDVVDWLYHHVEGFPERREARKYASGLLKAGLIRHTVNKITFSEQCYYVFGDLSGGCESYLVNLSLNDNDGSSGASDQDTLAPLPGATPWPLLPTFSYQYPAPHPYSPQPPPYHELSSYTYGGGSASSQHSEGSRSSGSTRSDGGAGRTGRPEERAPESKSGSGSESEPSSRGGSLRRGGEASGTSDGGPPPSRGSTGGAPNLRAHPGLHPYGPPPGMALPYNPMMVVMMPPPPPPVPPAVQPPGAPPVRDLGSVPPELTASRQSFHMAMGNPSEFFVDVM
Sequence of UniProt P35916 (P35916 whole entry, looked up): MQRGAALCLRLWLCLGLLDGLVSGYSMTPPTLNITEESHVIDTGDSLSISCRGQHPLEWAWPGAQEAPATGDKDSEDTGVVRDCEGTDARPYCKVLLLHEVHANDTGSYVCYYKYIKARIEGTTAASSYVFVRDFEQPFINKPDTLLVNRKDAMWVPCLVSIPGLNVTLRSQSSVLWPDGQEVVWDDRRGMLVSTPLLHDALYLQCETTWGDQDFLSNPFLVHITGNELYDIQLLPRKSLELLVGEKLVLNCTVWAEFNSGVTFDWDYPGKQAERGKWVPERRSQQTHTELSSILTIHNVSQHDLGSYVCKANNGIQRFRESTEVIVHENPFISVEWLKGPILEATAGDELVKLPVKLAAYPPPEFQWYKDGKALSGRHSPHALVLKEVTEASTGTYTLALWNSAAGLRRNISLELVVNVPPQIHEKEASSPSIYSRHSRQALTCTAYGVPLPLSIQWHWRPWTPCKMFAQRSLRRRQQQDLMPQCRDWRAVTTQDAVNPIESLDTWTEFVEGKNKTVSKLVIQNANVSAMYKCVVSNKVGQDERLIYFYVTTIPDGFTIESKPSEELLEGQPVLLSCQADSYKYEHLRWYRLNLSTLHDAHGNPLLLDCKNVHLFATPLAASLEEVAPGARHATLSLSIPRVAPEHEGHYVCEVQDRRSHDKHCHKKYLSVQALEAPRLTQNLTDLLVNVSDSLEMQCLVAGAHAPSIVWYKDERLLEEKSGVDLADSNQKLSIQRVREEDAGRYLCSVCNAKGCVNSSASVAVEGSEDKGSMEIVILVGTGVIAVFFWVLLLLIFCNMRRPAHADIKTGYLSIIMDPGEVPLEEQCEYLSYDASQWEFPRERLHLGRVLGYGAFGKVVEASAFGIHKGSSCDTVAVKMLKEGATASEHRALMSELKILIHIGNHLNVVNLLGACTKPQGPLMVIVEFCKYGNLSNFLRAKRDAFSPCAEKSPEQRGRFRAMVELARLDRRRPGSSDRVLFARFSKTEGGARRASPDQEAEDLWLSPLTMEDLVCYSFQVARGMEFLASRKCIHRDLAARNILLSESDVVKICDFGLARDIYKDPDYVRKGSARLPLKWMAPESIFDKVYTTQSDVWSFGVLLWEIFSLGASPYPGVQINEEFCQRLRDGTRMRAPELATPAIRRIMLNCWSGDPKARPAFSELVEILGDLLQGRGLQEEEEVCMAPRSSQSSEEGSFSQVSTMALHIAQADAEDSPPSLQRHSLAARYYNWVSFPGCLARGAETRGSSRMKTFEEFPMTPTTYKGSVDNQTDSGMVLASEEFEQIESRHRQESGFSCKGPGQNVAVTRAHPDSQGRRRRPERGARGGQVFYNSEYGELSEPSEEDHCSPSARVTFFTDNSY
Sequence of UniProt O14893 (O14893 whole entry, looked up): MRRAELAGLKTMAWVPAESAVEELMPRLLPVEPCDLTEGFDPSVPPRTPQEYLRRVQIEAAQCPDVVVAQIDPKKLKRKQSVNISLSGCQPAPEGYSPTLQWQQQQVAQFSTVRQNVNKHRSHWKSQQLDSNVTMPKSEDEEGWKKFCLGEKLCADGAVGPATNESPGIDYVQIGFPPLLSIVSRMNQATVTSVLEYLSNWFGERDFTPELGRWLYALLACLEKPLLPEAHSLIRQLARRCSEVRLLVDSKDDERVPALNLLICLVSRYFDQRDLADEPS
Sequence of UniProt Q06547 (Q06547 whole entry, looked up): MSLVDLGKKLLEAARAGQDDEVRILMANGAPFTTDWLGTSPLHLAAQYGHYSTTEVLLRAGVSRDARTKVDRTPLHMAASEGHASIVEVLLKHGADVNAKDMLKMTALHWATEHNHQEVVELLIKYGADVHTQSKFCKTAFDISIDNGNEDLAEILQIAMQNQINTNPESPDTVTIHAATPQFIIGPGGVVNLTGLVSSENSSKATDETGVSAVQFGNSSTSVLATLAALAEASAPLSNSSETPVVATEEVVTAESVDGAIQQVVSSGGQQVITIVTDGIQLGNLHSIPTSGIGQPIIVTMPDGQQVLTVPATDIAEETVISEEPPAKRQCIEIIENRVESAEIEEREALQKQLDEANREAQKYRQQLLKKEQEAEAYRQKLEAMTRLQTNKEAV
Sequence of UniProt Q8NFI3 (Q8NFI3 whole entry, looked up): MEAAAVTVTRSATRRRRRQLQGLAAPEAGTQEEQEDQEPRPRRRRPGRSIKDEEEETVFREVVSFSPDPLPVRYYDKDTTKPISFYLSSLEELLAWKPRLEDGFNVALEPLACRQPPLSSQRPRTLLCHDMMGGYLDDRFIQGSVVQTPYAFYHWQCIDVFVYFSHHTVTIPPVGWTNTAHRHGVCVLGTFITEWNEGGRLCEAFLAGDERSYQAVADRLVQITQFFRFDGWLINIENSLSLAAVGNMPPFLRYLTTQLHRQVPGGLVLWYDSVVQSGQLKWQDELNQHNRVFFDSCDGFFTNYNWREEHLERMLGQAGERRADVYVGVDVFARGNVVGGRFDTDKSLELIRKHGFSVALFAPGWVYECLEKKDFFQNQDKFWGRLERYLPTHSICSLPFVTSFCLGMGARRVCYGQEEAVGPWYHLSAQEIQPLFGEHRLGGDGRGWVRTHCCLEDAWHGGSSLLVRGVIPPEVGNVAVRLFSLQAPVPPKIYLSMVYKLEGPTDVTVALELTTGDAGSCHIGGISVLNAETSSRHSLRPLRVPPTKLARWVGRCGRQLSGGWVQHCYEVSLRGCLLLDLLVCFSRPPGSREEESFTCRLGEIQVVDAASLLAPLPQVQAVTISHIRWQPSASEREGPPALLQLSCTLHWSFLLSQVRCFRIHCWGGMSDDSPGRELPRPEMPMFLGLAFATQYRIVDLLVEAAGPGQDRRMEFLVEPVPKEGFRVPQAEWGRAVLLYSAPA
Sequence of UniProt Q13409 (Q13409 whole entry, looked up): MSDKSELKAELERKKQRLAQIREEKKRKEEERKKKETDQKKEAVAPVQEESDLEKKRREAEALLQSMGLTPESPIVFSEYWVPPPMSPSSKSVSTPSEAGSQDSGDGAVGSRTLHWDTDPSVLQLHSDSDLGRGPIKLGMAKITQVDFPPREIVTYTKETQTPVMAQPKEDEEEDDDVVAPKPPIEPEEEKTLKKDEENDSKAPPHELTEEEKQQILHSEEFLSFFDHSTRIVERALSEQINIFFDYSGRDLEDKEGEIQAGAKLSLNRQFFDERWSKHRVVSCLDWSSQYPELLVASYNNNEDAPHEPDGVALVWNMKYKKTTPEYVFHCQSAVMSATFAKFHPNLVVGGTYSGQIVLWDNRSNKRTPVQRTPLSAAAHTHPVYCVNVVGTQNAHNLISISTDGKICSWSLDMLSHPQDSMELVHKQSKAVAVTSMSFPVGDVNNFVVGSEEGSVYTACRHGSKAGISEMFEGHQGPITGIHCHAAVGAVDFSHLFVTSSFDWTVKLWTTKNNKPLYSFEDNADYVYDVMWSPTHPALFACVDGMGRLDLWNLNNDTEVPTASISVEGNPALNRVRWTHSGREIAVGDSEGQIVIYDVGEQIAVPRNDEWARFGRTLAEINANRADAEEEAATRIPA
Sequence of UniProt P28676 (P28676 whole entry, looked up): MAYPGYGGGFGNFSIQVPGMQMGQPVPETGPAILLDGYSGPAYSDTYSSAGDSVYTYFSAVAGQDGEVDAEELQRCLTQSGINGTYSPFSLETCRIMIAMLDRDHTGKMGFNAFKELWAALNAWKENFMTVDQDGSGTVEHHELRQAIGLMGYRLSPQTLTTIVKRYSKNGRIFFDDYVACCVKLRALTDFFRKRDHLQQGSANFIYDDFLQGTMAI
Sequence of UniProt Q6PIW4 (Q6PIW4 whole entry, looked up): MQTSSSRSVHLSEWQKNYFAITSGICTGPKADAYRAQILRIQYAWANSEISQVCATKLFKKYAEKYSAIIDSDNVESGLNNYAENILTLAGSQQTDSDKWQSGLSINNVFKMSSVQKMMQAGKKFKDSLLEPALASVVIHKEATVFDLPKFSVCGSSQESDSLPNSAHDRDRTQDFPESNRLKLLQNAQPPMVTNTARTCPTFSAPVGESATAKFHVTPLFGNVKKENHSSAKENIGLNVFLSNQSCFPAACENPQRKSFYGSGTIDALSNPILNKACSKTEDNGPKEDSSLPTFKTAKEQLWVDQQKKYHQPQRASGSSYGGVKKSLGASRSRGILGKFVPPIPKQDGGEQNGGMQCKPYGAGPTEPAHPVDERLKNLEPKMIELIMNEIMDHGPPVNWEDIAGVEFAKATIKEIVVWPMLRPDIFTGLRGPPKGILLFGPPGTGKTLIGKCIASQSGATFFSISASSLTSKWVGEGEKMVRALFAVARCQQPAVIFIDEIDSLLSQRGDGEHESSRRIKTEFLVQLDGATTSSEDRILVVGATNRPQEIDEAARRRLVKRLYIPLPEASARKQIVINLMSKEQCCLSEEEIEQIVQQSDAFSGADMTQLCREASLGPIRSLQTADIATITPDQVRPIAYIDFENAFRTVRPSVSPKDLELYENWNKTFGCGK

Target | log2 fold change [1] | log2 fold change [2] | log2 fold change [3] | log2 fold change [4] | log2 fold change [5] | log2 fold change [6] | log2 fold change [7] | log2 fold change [8] | log2 fold change [9] | log2 fold change [10] | log2 fold change [11] | log2 fold change [12] | log2 fold change [13] | log2 fold change [14] | log2 fold change [15] | log2 fold change [16] | log2 fold change [17] | log2 fold change [18] | log2 fold change [19] | log2 fold change [20]
GEMIN2 (UniProt O14893) | 0.034 | -0.053 | 0.001 | -0.006 | 0.013 | 0.095 | -0.009 | -0.017 | 0.009 | -0.1 | -0.025 | -0.029 | 0.059 | -0.12 | 0.075 | 0 | -0.021 | -0.092 | -0.053 | 0.139
FIGNL1 (UniProt Q6PIW4) | -0.018 | -0.189 | 0.014 | 0.05 | -0.018 | 0.041 | 0.069 | -0.003 | 0.005 | 0.01 | 0 | -0.03 | -0.078 | -0.035 | 0.002 | -0.071 | 0.003 | -0.018 | -0.024 | 0.007
EIF2D (UniProt P41214) | 0.017 | -0.083 | 0.003 | 0.033 | -0.024 | -0.014 | 0.164 | 0.013 | -0.018 | -0.031 | -0.002 | -0.014 | -0.067 | 0.024 | 0.022 | -0.084 | 0.029 | 0.032 | -0.063 | -0.01
GDPD1 (UniProt Q8N9F7) | 0 | -0.023 | 0.006 | -0.03 | 0.046 | 0.059 | -0.272 (active) | -0.018 | -0.027 | -0.035 | 0.03 | -0.042 | -0.157 | 0.001 | 0.049 | 0.164 | -0.029 | 0.027 | 0.022 | 0.007
DYNC1I2 isoform 5 (UniProt Q13409) | 0.002 | 0.007 | -0.021 | -0.011 | 0.012 | -0.007 | -0.012 | -0.011 | 0.004 | 0.006 | -0.003 | -0.017 | -0.003 | -0.004 | -0.002 | 0.009 | 0.012 | 0.006 | 0.03 | -0.003
ENGASE (UniProt Q8NFI3) | -0.144 | -0.02 | 0.043 | -0.011 | 0.02 | 0.018 | -0.056 | 0.025 | -0.015 | 0.018 | -0.02 | 0 | 0.011 | -0.048 | -0.025 | 0.116 | 0.051 | 0.033 | 0.003 | 0.148
GABPB1 isoform 3 (UniProt Q06547) | -0.013 | -0.299 (active) | -0.055 | -0.025 | -0.039 | -0.006 | 0.099 |  | 0.016 |  | -0.057 | -0.086 | 0.001 | -0.007 | 0.068 | 0 | -0.001 | -0.029 | -0.149 | 0.043
EPHX2 (UniProt P34913) | -0.018 | 0.183 | -0.023 | -0.002 | 0.123 | -0.02 | -0.058 | -0.045 | -0.007 | -0.002 | -0.031 | -0.019 | 0.061 | 0.008 | -0.031 | 0.057 | 0.116 | -0.079 | 0.131 | 0.012
FLT4 (UniProt P35916) | -0.086 | -0.001 | -0.428 (active) | 0.004 | -0.081 | -0.129 | 0.053 |  | 0.031 |  | -0.007 | 0.057 |  | -0.173 | 0.026 | 0.019 | -0.056 |  | -0.035 | -0.041
DVL2 (UniProt O14641) | 0.002 | -0.079 | -0.039 | 0.028 | -0.027 | -0.018 | -0.036 | 0.003 | -0.069 | 0.006 | 0.096 | -0.037 | -0.056 | 0.026 | 0 | -0.107 | -0.039 | 0.106 | -0.232 | 0.054
FIG4 (UniProt Q92562) | -0.106 | 0.012 | -0.004 | -0.039 | -0.016 | 0.064 | 0.037 | -0.145 | 0.079 | 0.148 | -0.065 | 0.12 | -0.016 | 0.039 | -0.023 | -0.099 | -0.112 | -0.067 | -0.09 | 0.058
EIF2B5 (UniProt Q13144) | 0.03 | -0.06 | 0.04 | 0.022 | 0.023 | -0.009 | 0.046 | -0.004 | 0.005 | -0.016 | -0.01 | -0.012 | -0.009 | -0.005 | 0.001 | -0.119 | -0.019 | 0.003 | -0.033 | 0.006
DTYMK (UniProt P23919) | 0.037 | -0.095 | 0.01 | -0.006 | 0.04 | -0.061 | 0.283 (active) | 0.009 | -0.007 | -0.011 | 0.026 | -0.003 | -0.042 | 0.055 | 0.023 | -0.135 | 0.01 | 0.045 | 0.007 | -0.029
FAM111A (UniProt Q96PZ2) |  | -0.083 | 0.022 | 0.053 | -0.119 | -0.074 | -0.11 |  | -0.091 |  | 0.223 |  | -0.01 |  | 0.03 |  | -0.02 | -0.163 |  | 
EIF2AK3 (UniProt Q9NZJ5) | 0.281 | -0.369 | 0.28 |  | 0.104 |  |  | -0.128 | -0.197 | 0.001 | 0.3 |  |  | -0.051 | -0.122 | -0.212 |  |  |  | 1.48 (active)
FTSJ1 isoform 2 (UniProt Q9UET6) | 0.015 |  |  | 0.028 |  | -0.027 | 0.047 |  | -0.016 |  | 0.013 |  |  | -0.129 |  | 0.077 | -0.175 |  |  | 0.079
GCA (UniProt P28676) | -0.016 |  | -0.035 |  |  |  |  | -0.038 | -0.253 | -0.197 | 0.016 |  |  | -0.091 |  | -0.073 |  |  |  | 0.057
FOXL2 (UniProt P58012) |  | -0.049 | 0.031 |  | 0.005 | 0.079 | 0.138 |  | 0.015 |  | -0.25 | 0.091 |  |  | 0.094 |  | -0.092 |  | -0.703 (active) | 
GAA (UniProt P10253) | -0.006 | 0.098 | -0.047 | -0.513 (active) |  | 0.097 | -0.15 | -0.117 | 0.089 | -0.043 | 0.083 | 0.034 | -0.098 | -0.018 |  | 0.04 | -0.027 | -0.099 | 0.081 | -0.04
EWSR1 (UniProt H7BY36) | 0.206 | 0.179 |  | 0.14 | 0.037 | 0.063 | -0.061 |  |  |  |  | 0.071 | -0.042 | 0.07 | -0.011 | -0.167 | 0.01 | -0.066 | 0.293 | 0.019
GDE1 (UniProt Q9NZC3) | 0.307 | -0.047 | 0.014 |  | 0.024 | -0.045 | -0.02 |  | -0.038 |  | -0.016 | 0.114 | -0.005 | 0.842 (active) | 0.049 | -0.434 (active) | 0.157 | -0.017 | -0.041 | -0.409 (active)
DUSP22 isoform 2 (UniProt Q9NRW4) | 0.034 | -0.079 | -0.066 | -0.085 | 0.043 |  |  | 0.18 | -0.11 | -0.101 | 0.031 | -0.082 |  | -0.058 | 0.038 | 0.03 |  |  | 0.018 | 0.037
EXO5 (UniProt Q9H790) |  | 0.018 | 0.068 |  |  |  |  |  |  |  |  | -0.43 (active) | -0.113 |  |  |  |  | 0.061 | -0.261 | 

— the supplement of paper PMC10849652
